# High-throughput results: PubChem, Buhrlage Lab, Dana-Farber Cancer Institute and Novartis Institutes for BioMedical Research (Cambridge, Mass)
# OTUD3 inh = inhibitors of human OTUD3 deubiquitinase; OTU domain-containing protein 3 (Homo sapiens), Q5T2D3; purified OTUD3, Ub-rhodamine fluorescence, 2 h; inhibition, % at 25 µM; hit rate 0.7% among 47,000; AID 1645858, 2021
# UCHL1 inh = inhibitors of human UCHL1 deubiquitinase. Ubiquitin carboxyl-terminal hydrolase isozyme L1 (Homo sapiens), P09936. purified UCHL1, Ub-rhodamine cleavage fluorescence. inhibition, % at 20 µM. hit rate 0.2% among 47,000
# USP7 inh = inhibitors of human USP7 deubiquitinase | Ubiquitin carboxyl-terminal hydrolase 7 (Homo sapiens), Q93009 | purified USP7, Ub-rhodamine cleavage fluorescence | inhibition, % at 20 µM | hit rate 0.3% among 47,000
# * = called active by the depositor; / = no result shown. Only some compounds are listed: those with a hit (about 1.1% of all), similar ones and a draw of the others. Rule as the data show it: active = inhibition above about 30%; inactive = the rest.
SMILES,OTUD3 inh,UCHL1 inh,USP7 inh
CC(C(=O)NCc1ccc(F)cc1)n1cccc1C(=O)c1ccccc1 (stereo not given),73.7*,0.2,-39.7
O=C(COC(=O)c1cc(Cl)c2c(c1)OCO2)Nc1ccc2[nH]c(=O)[nH]c2c1,30.7*,2.3,-34.7
Cc1c(O)ccc2c(=O)c(-c3cc4ccccc4o3)coc12,5.7,3.0,3.9
Cc1ccccc1NC(=O)Cn1c(=O)n(-c2ccc(CC(=O)NCCc3ccccc3)cc2)c(=O)c2sccc21,29.3,8.0,31.7*
COc1cc(-c2cc(C(=O)Nc3cc(C)[nH]n3)c3ccccc3n2)cc(OC)c1OC,-3.0,7.1,7.4
O=C(COc1ccc(C2CCCCC2)cc1)Nc1ccc(-c2nn3cnnc3s2)cc1,46.2*,1.4,8.4
Cc1cccc(-n2c(=O)[nH]c3c(C(N)=O)nc(-c4ccccn4)nc32)c1,7.5,-3.5,-1.7
COc1ccc(-c2cc3nc([C@H](C)NC(=O)COc4ccccc4F)nn3cn2)cc1,22.7,7.3,27.0
CS(=O)(=O)c1ccc(-c2nnc(NC(=O)c3ccco3)o2)cc1,9.6,0.1,4.5
NC(=O)c1nc(-c2ccccn2)nc2c1[nH]c(=O)n2-c1ccc2c(c1)OCO2,45.0*,2.7,5.7
O=C(Nc1ccccc1)c1cn(-c2cc(N3CCCC3)ncn2)cn1,-186.8,-18.4,-15.1
Cc1cc2cc(CNC(=O)c3cc(Br)ccc3Cl)ccc2n1C,-43.2,-25.8,-26.6
NC(=O)c1nc(C2CCCCC2)nc2c1[nH]c(=O)n2-c1ccc2c(c1)OCO2,6.2,3.2,8.7
CCc1noc(-c2ccn3c(CC(=O)Nc4ccccc4C)nnc3c2)n1,10.1,0.5,9.1
COc1cc(O)c2c(c1C)C(C)(C(C)=O)OC2=O (stereo not given),5.0,0.8,1.7
CC(=O)c1cc2c(=O)c3c(C(=O)O)c(O)c(O)cc3oc2c(C(C)=O)c1-c1coc2cc(O)c(O)c(C(=O)O)c2c1=O,59.5*,1.3,-138.9
CCOc1ccc(-c2cc3nc(C4CCN(C(=O)OC(C)(C)C)CC4)c(C(=O)Nc4cc(F)ccc4F)cn3n2)cc1,31.0*,-5.8,8.6
O=C(CSc1nc(C(F)(F)F)cc(=O)[nH]1)NCc1ccccc1,-4.3,-0.4,3.2
Cc1nc2c(c(=O)[nH]1)C(c1ccc(OCc3ccc(F)cc3)cc1)CC(=O)N2 (stereo not given),14.3,1.4,7.1
Cc1cccc(C(=O)Nc2c(C)nn(Cc3cccc4ccccc34)c2C)c1,13.7,3.4,6.3
COC(=O)[C@H](Cc1ccc(O)cc1)NC(=O)c1ccc(Cl)cc1,-3.9,2.2,-0.2
O=C(Oc1cc(O)cc2c1C[C@@H](OC(=O)c1cc(O)c(O)c(O)c1)[C@@H](c1cc(O)c(O)c(O)c1)O2)c1cc(O)c(O)c(O)c1,72.9*,11.0,15.2
c1nc2nc3c(c(N4CCCCC4)n2n1)CCC3,5.8,1.3,0.3
C[C@@H](NC(=O)c1ccc2c(c1)OCCO2)c1nc2cc(-c3ccccc3F)ncn2n1,42.6*,1.8,7.4
O=C(c1ccccn1)N1C[C@H]2C[C@H]3[C@](C1)(CN(Cc1ccccc1)S3(=O)=O)O2,-1.0,1.5,-0.1
SMILES,OTUD3 inh,UCHL1 inh,USP7 inh
Cc1ccc2cc(-c3noc(-c4cccnc4)n3)c(=O)[nH]c2c1,-2.7,2.7,6.7
O=C(Cn1c(=O)n(CC2CCC(C(=O)NCCc3ccccc3)CC2)c(=O)c2ccccc21)Nc1ccccc1F (stereo not given),-14.7,-4.7,-0.6
COc1ccc(-n2c(SCC(=O)Nc3cc(Cl)ccc3C(=O)O)nc3ccccc3c2=O)cc1Cl,-0.4,10.0,34.9*
Cc1ccc(CN(C(=O)c2cccs2)c2nc3nc(C)c(C)c(=O)n3[nH]2)cc1,-9.4,-1.8,3.5
CCN(CC)CCn1c(NC(=O)c2ccc(S(=O)(=O)N3CCOCC3)cc2)nc2ccccc21,-1.7,2.1,-0.5
CC(C)OC(=O)c1cc2c(ccn2C)n1CC(=O)N(Cc1ccc(Cl)cc1)c1ccccc1,-1.1,-0.7,-22.3
Cc1cc(C)cc(N(CCC(=O)Nc2ccccc2)S(=O)(=O)c2ccc3ccccc3c2)c1,16.6,8.7,14.2
COc1ccc(/C=C/C(=O)N2CCc3ccccc32)cc1S(=O)(=O)N1CCOCC1,53.9*,4.4,3.8
Cc1[nH]c2ccccc2c1C1CCN(S(=O)(=O)c2cccc3nsnc23)CC1,0.2,5.5,7.5
Cc1c(C(=O)N(C)Cc2ccco2)nnn1-c1cccc2c1CCN(C(=O)NC(C)C)C2,4.7,0.9,2.1
O=C(CSc1nc2cc(C(F)(F)F)ccc2s1)NCC(=O)c1ccccc1,-8.3,20.6,58.5*
Nc1cc(=O)[nH]c(SCc2ccccc2F)n1,-0.8,-1.4,-5.7
Cc1ccccc1NC(=O)CNc1ccc(C#N)cc1,-6.5,0.2,-3.5
Cc1cc(C)c(C(=O)N2CCCC(C(=O)NCc3ccccc3)C2)[nH]1 (stereo not given),-0.6,-7.9,-0.7
COc1ccc(OC)c(-n2c(SCC(=O)N3CCCC3)nnc2-c2c[nH]c3ccccc23)c1,-0.3,0.1,-2.3
CC1=C(O)C(=O)C(C2=C(O)C(=O)C(C)=C(O)C2=O)=C(O)C1=O,23.1,5.2,-131.6
N#Cc1ccc(Oc2nc(F)c(Cl)c3c2N(CC2CCCO2)CCS3(=O)=O)cc1 (stereo not given),1.2,-0.1,-17.9
O=S(=O)(c1ccccc1Cl)N1CCN(c2ccc3nnc(-c4ccco4)n3n2)CC1,27.6,39.6*,34.2*
Cc1ccc(S(=O)(=O)NCc2ccc(C(=O)NCCc3ccc(S(N)(=O)=O)cc3)cc2)cc1,76.8*,2.5,21.1
CCN1C(=O)C2(c3ccccc31)N1CC3(C)CN2CC(C)(C1)C3=O (stereo not given),-0.2,-1.9,-2.3
Cc1cc(C)cc(N(CCC(=O)Nc2ccc(N3CCOCC3)cc2)S(=O)(=O)c2ccc(Cl)cc2)c1,34.7*,3.7,9.1
NC(=O)c1nc(-c2cccnc2)nc2c1[nH]c(=O)n2-c1ccc2c(c1)OCO2,48.0*,0.7,7.0
COc1cccc(NC(=O)CN2C(=O)C3CCCC3=Nc3ccccc32)c1 (stereo not given),8.4,5.2,4.3
N#Cc1ccc(NC(=O)Nc2cccn(Cc3ccccc3Br)c2=O)cc1,45.1*,24.0,-49.2
COc1ccc2c(CCN=C(NC(C)=O)Nc3nc(C)cc(C)n3)c[nH]c2c1,1.6,1.9,34.4*
CC(NC(=O)c1ccc(-c2nnc(-c3ccccc3)o2)cc1)c1ccc(S(C)(=O)=O)cc1 (stereo not given),35.7*,5.8,8.7
COC(=O)CSc1nc2ccccc2c(=N)n1-c1ccc(Cl)cc1,12.4,9.0,8.3
CSc1ncccc1C(=O)OCc1ccccc1,1.6,73.9*,-6.6
CC1CC(=O)c2c(O)cccc2O1 (stereo not given),6.6,0.7,6.8
